HIV Env fusion: blocks HIV Env-driven cell-cell fusion. HeLa-JRFL Env/CEM21 cell fusion, luciferase. hit rate 1.1% among 360,000. inhibition, % at 12.3 µM. AID 651610;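 active = mean replicate inhibition score of at least 50 and every replicate individually at or above 50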;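 note: 0% = plate neutral controls and 100% = maraviroc near 300 nM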
NSD2 inh: NSD2 (human) methyltransferase inhibition; NSD2 peptide methylation, AlphaScreen, 120 min; O96028; inhibition, % at 12.5 µM; hit rate 0.54% among 310,000; in the data active = inhibition above about 50%
Casp6 inh: inhibitors of human caspase-6; purified caspase-6, Z-VEID-R110 cleavage fluorescence; hit rate 0.53% among 350,000; inhibition, % at 12.5 µM; AID 686996; P55212;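 active = mean inhibition across replicates at least about 35%, with every replicate also reaching that limit, limit read from the data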;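 note: 0% = median of neutral control wells and 100% = no fluorescence left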
ALR inh: human ALR oxidase inhibition via reduced H2O2; purified ALR, DTT oxidation, H2O2 HRP-luminol luminescence; inhibition, % (concentration not given with the values); P55789; hit rate 3.8% among 290,000;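 active = mean replicate inhibition above about 79%, with every replicate also reaching it, limit read from the data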
PglD DTNB: blocks C. jejuni PglD acetyltransferase activity | purified PglD enzyme, DTNB colorimetric CoA detection | inhibition, % at 12.5 µM | hit rate 0.098% among 360,000 | AID 602405; in the data active = inhibition above about 16%, passing the limit was not always enough
F508del corr: correctors of CFTR F508del function in bronchial epithelial cells | CFBE cells, YFP halide quenching; stimulated with forskolin plus potentiator P3; % fluorescence drop versus neutral controls | activity (quench increase), % at 7.58 µM | hit rate 0.36% among 350,000;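 active = mean added fluorescence quench of at least 8% versus neutral control, with both replicates also reaching 8%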;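 note: cells transiently co-express mutant CFTR-F508del with the halide-sensitive YFP; corrector assay measuring rescue of mutant channel to the surface after 24 h compound exposure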
Alpha artifact: counter-screen for NSD2 inhibitors: AlphaScreen artifacts; shares compounds with NSD2 inh; AlphaScreen artifact counterscreen, preloaded methylated H4 peptide; AC35, µM (doses to about 10 µM), for the others: at the top dose activity change, negative = signal loss; hit rate 9.4% among 1,500; AID 1053174; call rule not given here
* marks the source's active call; other numbers are inactive results; [ ] = another dose, or the depositor's remark. An excerpt weighted towards active compounds, which were near 4.1% of everything screened.

How did COc1ccc(S(=O)(=O)N(C)C[C@H]2OCCCC[C@@H](C)Oc3ccc(NC(=O)CCCN(C)C)cc3C(=O)N([C@H](C)CO)C[C@@H]2C)cc1 do in these assays?
HIV Env fusion: -18[16.7 µM]; Casp6 inh: -1; PglD DTNB: 0; F508del corr: 1

How did CC(C)C#Cc1ccc2c(c1)O[C@@H](CN(C)C(=O)Cc1ccccn1)[C@@H](C)CN([C@H](C)CO)S2(=O)=O do in these assays?
HIV Env fusion: -21[16.7 µM]; Casp6 inh: 1; PglD DTNB: -4; F508del corr: 2

Results for CN1[C@@H]2c3ccc(-c4ccncc4)c(=O)n3C[C@H]1[C@H](CO)[C@H]2C(=O)NCCc1ccccc1 ?
Casp6 inh: 6; PglD DTNB: -2; F508del corr: 0

What do the screens show for `Cc1cccc(N(CC(=O)NC(C)(C)C)C(=O)CS(=O)CC(=O)Nc2ccc3c(c2)OCO3)c1` (stereo unspecified)?
HIV Env fusion: 8; NSD2 inh: 52*; Casp6 inh: 1; ALR inh: -1; F508del corr: -1; Alpha artifact: 3%

Results for C[C@@H]1CCCCO[C@@H](CN(C)CC2CCCCC2)[C@@H](C)CN([C@@H](C)CO)C(=O)c2cc(NS(=O)(=O)c3ccc(F)cc3)ccc2O1 ?
HIV Env fusion: 6[16.7 µM]; Casp6 inh: -2; PglD DTNB: 0; F508del corr: 2

How did CN(c1ccc(C(=O)O)cc1)S(=O)(=O)c1ccccc1 do in these assays?
NSD2 inh: 52*; ALR inh: -10; PglD DTNB: -3; Alpha artifact: 0%

Results for CO[C@@H]1CN(C)C(=O)c2ccc(NC(=O)Nc3ccc(Cl)cc3)cc2OC[C@H](C)N(C)C[C@H]1C ?
HIV Env fusion: 4[16.7 µM]; Casp6 inh: -9; PglD DTNB: 0

What do the screens show for `Cn1c(N2CCCC2)nc2c1c(=O)n(Cc1ccc(Cl)cc1)c(=O)n2C`?
HIV Env fusion: 27; NSD2 inh: 105*; ALR inh: 8; PglD DTNB: -2; Alpha artifact: -5%

What do the screens show for `CC(Cc1c[nH]c2ccccc12)C(=O)NCc1ccco1` (stereo unspecified)?
HIV Env fusion: -16; NSD2 inh: 63*; Casp6 inh: 42*; PglD DTNB: -5; Alpha artifact: -5%

Results for O=C(Nc1cccc(F)c1)c1ccc2ncsc2c1 ?
NSD2 inh: -5; PglD DTNB: 4

Results for Cn1nnnc1SCC(=O)NCc1cccc(C(=O)O)c1 ?
HIV Env fusion: -65; NSD2 inh: 0; ALR inh: -20; PglD DTNB: -1

Results for Cc1cc(C)c(Nc2cc(S(=O)(=O)O)c(N)c3c2C(=O)c2ccccc2C3=O)c(C)c1 ?
HIV Env fusion: 18; NSD2 inh: 145*; Alpha artifact: 6.2µM*

Results for CO[C@H]1CN(C)C(=O)c2cc(NC(=O)C3CCCCC3)ccc2OC[C@@H](C)NC[C@@H]1C ?
HIV Env fusion: -3[16.7 µM]; Casp6 inh: 1; PglD DTNB: -3; F508del corr: 0

Results for COc1ccc(NC2CCCN(C(=O)c3cccc(C(F)(F)F)c3)C2)cc1OC (stereo unspecified) ?
HIV Env fusion: -15; NSD2 inh: 7; Casp6 inh: 9; ALR inh: inconclusive; PglD DTNB: 4; F508del corr: -2

Results for C[C@H](CO)N1C[C@H](C)[C@H](CN(C)Cc2ccc(C(=O)O)cc2)Oc2ccc(NC(=O)Cc3ccccc3)cc2C1=O ?
HIV Env fusion: -35[16.7 µM]; Casp6 inh: 2; PglD DTNB: 6; F508del corr: -3

Results for Cc1cc(C(=O)CSc2nc(N)cc(N)n2)c(C)n1C1CC1 ?
HIV Env fusion: 14; NSD2 inh: 5; Casp6 inh: 0; ALR inh: 47; F508del corr: -2

How did Cc1ccc(Nc2nc(-c3ccc(O)c(O)c3)cs2)nc1 do in these assays?
HIV Env fusion: -16; NSD2 inh: 88*; Casp6 inh: 29; F508del corr: 2; Alpha artifact: -5%

How did COc1ccccc1NC(=O)Nc1ccc2c(c1)C(=O)N(C)C[C@@H](OC)[C@H](C)CN(C)[C@@H](C)CO2 do in these assays?
HIV Env fusion: 3[16.7 µM]; PglD DTNB: 1; F508del corr: 3

How did O=C(CN1CCOCC1)Nc1ccc(Oc2ccccc2)cc1 do in these assays?
HIV Env fusion: -10; NSD2 inh: 53*; PglD DTNB: 5; Alpha artifact: 0%

How did CNCCCC12CCC(c3ccccc31)c1ccccc12 do in these assays?
HIV Env fusion: 10; NSD2 inh: 84*; Casp6 inh: -1; ALR inh: -27; PglD DTNB: 1; F508del corr: 0; Alpha artifact: 1%

What do the screens show for `Cc1c(NC(=O)CN2C(=O)C(=O)c3ccccc32)c(=O)n(-c2ccccc2)n1C`?
HIV Env fusion: 8; NSD2 inh: 56*; Casp6 inh: 0; ALR inh: 16; F508del corr: 2; Alpha artifact: -3%

What do the screens show for `Cc1cc2nn(-c3cccc4ccccc34)nc2cc1NC(=O)c1cccs1`?
HIV Env fusion: 33; NSD2 inh: 126*; Casp6 inh: -2; ALR inh: 2; PglD DTNB: 1; Alpha artifact: -3%

Results for C[C@@H]1CN([C@H](C)CO)C(=O)Cc2cc(NS(=O)(=O)c3ccccc3)ccc2O[C@@H]1CN(C)C(=O)Nc1ccc2c(c1)OCO2 ?
HIV Env fusion: 5[16.7 µM]; F508del corr: -1

Results for COc1ccc(CCNC(=O)CN2C(=O)C(=O)N(C3CCCC3)C2=O)cc1OC ?
HIV Env fusion: 6; NSD2 inh: 55*; Casp6 inh: -2; ALR inh: 0; F508del corr: -4; Alpha artifact: 0%

How did CN1CCN(c2ccc(S(=O)(=O)N3CCOCC3)cc2NC(=O)COc2ccc(F)cc2Cl)CC1 do in these assays?
HIV Env fusion: 27; NSD2 inh: 185*; Casp6 inh: -2; ALR inh: -2; PglD DTNB: -1; F508del corr: 0; Alpha artifact: -1%

What do the screens show for `Cc1ccc(S(=O)(=O)NOCc2ccccc2)cc1`?
HIV Env fusion: 0; Casp6 inh: -4; PglD DTNB: -2; F508del corr: 3

Results for CC(=O)Nc1cccc(NC(=O)CSc2nccn2Cc2ccccc2)c1 ?
NSD2 inh: 2; Casp6 inh: -1; ALR inh: 24; PglD DTNB: 3; F508del corr: 1

What do the screens show for `Cc1nnc(N/N=C\c2ccc(-c3cccc(C(=O)O)c3)o2)n1N`?
HIV Env fusion: 18; NSD2 inh: 95*; Casp6 inh: 13; ALR inh: -12; F508del corr: -3; Alpha artifact: 4%

Screening results as filed in PubChem BioAssay.
